Each structure is given as a SMILES string. In all, about 330,000 compounds went through this assay and about 1,900 (0.58%) were called active. Inconclusive results (about 4%) are left out. Rule as the data show it: inconclusive = inhibition above about 70% without an active follow-up result; inactive = below that. Not all results are given here. Potency and affinity values are given separately.

This assay is described as follows: M. tuberculosis growth inhibition, HTS (AID 449762).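 Also: bacterial growth assessed after seven days of incubation.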 To be noted: M. tuberculosis H37Rv growth inhibition, 7H9 media; at 25 µM; active compounds read high.
What is called inhibition is the change of the read-out against control, counted positive when it falls. Consider `COCc1cc(C)nc(SCc2ccccc2)c1C#N`, for which the inhibition was 15.8% (inactive).

Regarding `COc1ccc(/C=C/C(=O)Oc2cccc(/C=N/NC(=O)c3cccc(F)c3)c2)cc1`, the inhibition is 7.76% (inactive).

As to `O=C(Oc1cccc(-n2cnnn2)c1)c1ccccc1Cl`, the inhibition was -11.6% (inactive).

Turning to `CCc1ccccc1NC(=O)c1noc(C(C)C)c1[N+](=O)[O-]`, the inhibition is 2.17% (inactive).

`Cc1ccc(NC(=O)c2noc(C(C)C)c2[N+](=O)[O-])cc1`: the inhibition was 0.01% (inactive).

With `COc1ccc(C(C(=O)NC2CCCC2)N(Cc2ccco2)C(=O)c2snc(C(N)=O)c2N)cc1OC` (stereo not drawn), the inhibition was 3.33% (inactive).

For the molecule `COc1cccc(/C=N/NC(=O)c2cccc([N+](=O)[O-])c2)c1OS(=O)(=O)c1ccccc1`, the inhibition is -10.3% (inactive).

For `Cc1cc(Nc2cc(N3CCN(C)CC3)nc(Sc3ccc(NC(=O)C4CC4)cc3)n2)n[nH]1`, the inhibition is 3.52% (inactive).

Regarding `Cc1nc(-c2ccc(NC(=O)C3CC3)cc2)cs1`, the inhibition was 37.4% (inactive).

For `COc1cccc(NC(=O)Cn2c(=O)n(-c3ccccc3)c(=O)c3oc4ccccc4c32)c1`, the inhibition was -3.21% (inactive).

With `Cc1ccc2c(c1)c1c(n2C)C(C(N)=O)CCC1` (stereo not drawn), the inhibition was -14.2% (inactive).

Regarding `c1ccc(Cn2c(CNc3nc4ccccc4n3CCN3CCOCC3)nc3ccccc32)cc1`, the inhibition is 10.7% (inactive).

In the case of `Cn1c(CNc2nc3ccccc3n2CCN2CCCCC2)nc2ccccc21`, the inhibition is 1.84% (inactive).

With `Cc1ccc(C(=O)N/C(=C/c2cccs2)C(=O)NCCCn2ccnc2)cc1`, the inhibition is -0.44% (inactive).

On to `O=C(NCCCSc1ccccc1)c1cccnc1`, for which the inhibition was 2.65% (inactive).

Regarding `NC(=O)N/N=C/c1ccc2cccc(OCc3ccccc3)c2n1`, the inhibition is 12.6% (inactive).

With `O=C(Cc1ccccc1)N/N=C/c1ccccn1`, the inhibition was -3.52% (inactive).

For the molecule `CC(N)(C(=O)O)c1cccc(OCc2cccc(Cl)c2)c1` (stereo not drawn), the inhibition was -9.95% (inactive).

Take `CN(C(=O)CSc1nccc(=O)[nH]1)C1CCCCC1`: the inhibition is -5.2% (inactive).

For the molecule `CCCn1c(Nc2ccccc2C)nc2ccccc21`, the inhibition was -13.5% (inactive).

As for `CCCn1c(Nc2ccccc2)nc2ccccc21`, the inhibition is 3.3% (inactive).

With `CCN1CCN(Cc2cc(Br)ccc2O)CC1`, the inhibition is -0.17% (inactive).

For `CC(C)CCC(C)NC(=O)CN1C(=O)NC(C)(c2ccc3ccccc3c2)C1=O` (stereo not drawn), the inhibition was -6.81% (inactive).

On to `COc1ccc(C(=O)OCC(=O)NC2CC2)cc1F`, for which the inhibition was 2.71% (inactive).

Regarding `CCNC(=S)NCc1ccco1`, the inhibition is 8.6% (inactive).

Take `NNC(=S)NCc1ccco1`: the inhibition is -5.28% (inactive).

On to `CC[C@@H]1CN(C)[C@H]2Cc3c([nH]c4ccccc34)C(=O)C[C@@H]1[C@@H]2C(=O)OC`, for which the inhibition is -5.83% (inactive).

As to `COc1ccc(C2CC(c3ccc(Cl)cc3)n3nc(N)nc3N2)cc1` (stereo not drawn), the inhibition is 1.53% (inactive).

Take `CCCc1nn2c(=O)c(C(c3cccc(Cl)c3)c3c(O)nc4sc(CCC)nn4c3=O)c(O)nc2s1`: the inhibition was -6.75% (inactive).

As to `CCOc1ccc(NC(=O)CCc2nnc3ccc(N4CCN(C)CC4)nn23)cc1`, the inhibition is 1.67% (inactive).

On to `COc1ccc(NC(=O)CCc2nnc3ccc(N4CCC(C)CC4)nn23)cc1`, for which the inhibition is -0.59% (inactive).

Take `O=C1CCCc2c1nc(-c1ccc([N+](=O)[O-])cc1)n2O`: the inhibition was 0.46% (inactive).

As to `CC(C)CNC(=O)/C(C#N)=C1\N=C(NC(=O)c2ccco2)c2ccccc21`, the inhibition is 12.4% (inactive).

With `Cc1cc(OC(F)F)ccc1NC(=O)Nc1ccc([N+](=O)[O-])cc1`, the inhibition was 17.3% (inactive).

Take `O=C(Nc1ccc(OC(F)F)c(Cl)c1)Nc1ccc2c(c1)OCO2`: the inhibition was 5.38% (inactive).

On to `Cc1ncc([N+](=O)[O-])n1CC(=O)NC1CCCCCC1`, for which the inhibition was 0.9% (inactive).

For the molecule `O=C(Cc1ccc([N+](=O)[O-])cc1)OCc1c(F)cccc1Cl`, the inhibition was 7.51% (inactive).

For the molecule `CC(C)N(Cc1ccccc1)CC(O)COc1ccc(S(=O)(=O)N2CCOCC2)cc1Cl` (stereo not drawn), the inhibition is 1.09% (inactive).

As for `O=c1cc(-c2ccccc2O)nc(-c2ccccc2)[nH]1`, the inhibition was 15.5% (inactive).

On to `Cc1nn(-c2ccc(F)cc2)c(Cl)c1/C=C(\CC(=O)O)c1nc2ccccc2s1`, for which the inhibition was -5.29% (inactive).

On to `COc1ccc(C(=O)COC(=O)[C@H](C)Nc2ccc(C(F)(F)F)cc2[N+](=O)[O-])c(OC)c1`, for which the inhibition was 11.7% (inactive).

As to `Cc1cc(C)c(C(=O)COC(=O)[C@H](C)Nc2ccc(C(F)(F)F)cc2[N+](=O)[O-])c(C)c1`, the inhibition was -3.25% (inactive).

As to `Cc1cccc(NC(=O)CSc2cc(C)c(C#N)c3nc4ccccc4n23)c1`, the inhibition was -1.23% (inactive).

`CCOC(=O)CSc1cc(C)c(C#N)c2nc3ccccc3n12`: the inhibition is 9.77% (inactive).

As for `COC(=O)C1=CO[C@@H](O[C@@H]2O[C@H](CO)[C@@H](O)[C@H](O)[C@H]2O)C2C1CC(O)O[C@H]2C` (stereo partly drawn), the inhibition is -0.01% (inactive).

On to `COc1ccccc1-c1nnn(C/C(N)=N/O)n1`, for which the inhibition was -5.65% (inactive).

Consider `Cc1cc(C)c(NC(=O)CSc2nccn2C)c(C)c1`, for which the inhibition was 5.06% (inactive).

With `COc1ccc(CNC(=O)c2sc3nc4c(c(C(F)(F)F)c3c2N)CCC4)cc1OC`, the inhibition was 38.5% (inactive).

For `COc1ccc(CNC(=O)c2sc3nc4c(c(C(F)(F)F)c3c2N)CCC4)cc1`, the inhibition is 0.35% (inactive).

As to `CC(=O)NCCNC(=O)C1CCC(CNc2nc(=S)[nH]c3ccccc23)CC1` (stereo not drawn), the inhibition was -6.34% (inactive).

Turning to `CC(C)(C)c1ccc(OCCNC(=O)c2ncn[nH]2)cc1`, the inhibition was 31.8% (inactive).

On to `CCOc1cccc(/C=N/NC(=S)Nc2ccccc2[N+](=O)[O-])c1O`, for which the inhibition is 0.56% (inactive).

With `CCCCNC(=S)N/N=C/c1ccccc1F`, the inhibition is 31.4% (inactive).

As for `CCOc1cccc(C=NCCc2ccc(OC)c(OC)c2)c1O`, the inhibition is -1.63% (inactive).

Consider `COc1cccc(C=Nc2cc(C)cc(C)c2)c1O`, for which the inhibition is 4.13% (inactive).

Regarding `Cc1ccc([C@@H]2CC=C(C(=O)O)[C@H](c3ccc(F)cc3)N2S(=O)(=O)c2ccc(C)cc2)cc1`, the inhibition is 7.16% (inactive).

In the case of `O=C(O)C(c1ccccc1)N1CCCC1` (stereo not drawn), the inhibition is -1.43% (inactive).

Turning to `Nc1ccccc1SC(C[N+](=O)[O-])c1ccccc1` (stereo not drawn), the inhibition was 10.3% (inactive).

Regarding `Nc1ccccc1Sc1ccccc1[N+](=O)[O-]`, the inhibition was -1.08% (inactive).

In the case of `Cc1ccc(NC(=O)Cn2c3ccc(F)cc3c3nc4n(c(=O)c32)CCS4)cc1F`, the inhibition is 6.34% (inactive).

`CC(C)(C)c1csc(NC(=O)c2ccccc2O)n1`: the inhibition is 3.48% (inactive).

As to `CC(C)(C)c1csc(NC(=O)c2ccncc2)n1`, the inhibition is 6.43% (inactive).

In the case of `O=C(CN1CCN(c2ccccc2Cl)CC1)NC1CCCc2ccccc21` (stereo not drawn), the inhibition is 7.47% (inactive).

On to `O=C(CN1CCN(c2cccc(Cl)c2)CC1)NC1CCCc2ccccc21` (stereo not drawn), for which the inhibition was 11.3% (inactive).

Regarding `CN(CCNC(=O)C1CCCN(c2ncnc3c2nc2n3CCCCC2)C1)Cc1ccccc1` (stereo not drawn), the inhibition was -0.58% (inactive).

Take `CC1CCCN(C(=O)CN2C(=O)NC(C)(c3ccc4ccccc4c3)C2=O)C1` (stereo not drawn): the inhibition is 3.55% (inactive).

For the molecule `C[C@H](CO)N1C[C@H](C)[C@@H](CN(C)Cc2ccc(-c3ccccc3)cc2)Oc2c(NS(=O)(=O)c3ccc(F)cc3)cccc2C1=O`, the inhibition is -1.65% (inactive).

`C[C@]12CC[C@@H](O)CC1=CC(=O)C1C2CC[C@]2(C)C(=O)CCC12` (stereo partly drawn): the inhibition was 3.17% (inactive).

Turning to `C[C@]12CC[C@H](O)CC1=CC(=O)C1C2CC[C@]2(C)C(=O)CCC12` (stereo partly drawn), the inhibition is -1.13% (inactive).

For `NCCCn1cnc2ccccc21`, the inhibition is 9.6% (inactive).

Regarding `Cc1nonc1OC(C)CNc1ccc([N+](=O)[O-])cc1` (stereo not drawn), the inhibition is 8.67% (inactive).

As to `O=[N+]([O-])c1cnn(-c2nc(-c3ccco3)cc(C(F)(F)F)n2)c1`, the inhibition was -2.2% (inactive).

Regarding `CN1CCN(c2nc(-c3ccco3)cc(C(F)(F)F)n2)CC1`, the inhibition was 7.69% (inactive).

As to `CCn1ncc(/C=N/O)c1C`, the inhibition was -7.24% (inactive).

With `CCOC(=O)C1(CCOc2ccccc2)CCN(Cc2cccc(OC)c2)CC1`, the inhibition is 8.09% (inactive).

With `CCOC(=O)C1(CCOc2ccccc2)CCN(Cc2cccc(O)c2)CC1`, the inhibition is 3.57% (inactive).

Take `Cc1ccc(OCC(=O)N(C)CC(=O)Nc2ccc(F)c(F)c2F)cc1`: the inhibition was 4.12% (inactive).

For the molecule `Cc1ccc(S(=O)(=O)N2CCN(C3CC4CCC3C4)CC2)cc1` (stereo not drawn), the inhibition was -2.36% (inactive).

Turning to `O=C(CCNS(=O)(=O)c1ccccc1)N1CCN(C(c2ccccc2)c2ccccc2)CC1`, the inhibition is 4.06% (inactive).

`CCOc1ccc(-c2cc(CCCC(=O)NCCc3ccccc3)no2)cc1`: the inhibition is -2.4% (inactive).

Turning to `CCOc1ccc(-c2cc(CCCC(=O)NCCCOC)no2)cc1`, the inhibition is -1.18% (inactive).

As for `CCn1c2c(c3cc(OCC(C)C)ccc31)CCCC2=O`, the inhibition was -1.76% (inactive).

For `COc1ccc(NC(=O)CS(=O)(=O)c2cn(CC(=O)N3CCOCC3)c3ccccc23)cc1OC`, the inhibition was -16% (inactive).

As for `O=S1(=O)N=C(SCCO)c2ccccc21`, the inhibition is 8.5% (inactive).

For `Cc1ccc(SC2=C(Sc3ccc(C)cc3)C(=O)c3ccccc3C2=O)cc1`, the inhibition was -5.39% (inactive).

For the molecule `COc1cc(C(=O)OCC(=O)Nc2ccccc2C(=O)NC2CC2)c([N+](=O)[O-])cc1OC`, the inhibition is -0.465% (inactive).

As for `COc1cccc(C2C(C#N)=C(N)OC(C(C)(C)C)=C2C#N)c1` (stereo not drawn), the inhibition was -2.5% (inactive).

Consider `COC(=O)c1c(NC(=S)Nc2ccc(C(=O)N3CCOCC3)cc2)sc2c1CCC2`, for which the inhibition was -7.13% (inactive).

Take `O=C(NCCN1CCCC1)c1ccc(Cn2c(=S)[nH]c3ccc(Br)cc3c2=O)cc1`: the inhibition was 64.3% (inactive).

Consider `CN(C)CCNC(=O)c1ccc2c(=O)n(Cc3ccc(Cl)cc3)c(=S)[nH]c2c1`, for which the inhibition was 2.11% (inactive).

`C/C(=N/NC(=O)c1cc(C)[nH]n1)c1ccncc1`: the inhibition was 0.52% (inactive).

With `CC1CCN(C(=O)C2CCCCN2S(=O)(=O)c2cccc([N+](=O)[O-])c2)CC1` (stereo not drawn), the inhibition is 0.51% (inactive).

`COC(=O)c1[nH]c2ccccc2c1NC(=O)C(C)N1CCN(C(=O)c2ccco2)CC1` (stereo not drawn): the inhibition was -9.02% (inactive).

For the origin of these results see PubChem BioAssay AID449762 (Southern Research Specialized Biocontainment Screening …, 2010).
